Assay outcomes deposited in PubChem by National Center for Advancing Translational Sciences (NCATS).
TGFb SMAD3 inh – qHTS for Inhibitors of TGF-b; Potency, µM (doses to about 46.1 µM), inactives show at the highest dose activity, negative = inhibition, hits mostly inhibitors; HepG2 CAGA-GFP TGF-b/SMAD3 reporter, GFP fluorescence, 18 h; TGF-beta stimulated, 500 pg/mL final; 410,000 compounds, 1.2% hits; further: potency means the concentration at half of the fitted maximal effect; on the % scale 0 is the no-effect control and ±100 the full control effect; nearly all actives have a fitted effect of over 65% in size
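First, reporter cells (HEPG2 CAGA-GFP) rested 2 h at 37 degrees C. Next, compounds were pinned in and TGF-beta added to 500 pg/mL final. After 18 h, GFP was imaged per cell and summed per well.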
HT1080-NT tox – qHTS for induction of synthetic lethality in tumor cells producing 2HG: qHTS for the HT-1080-NT fibrosarcoma cell line; HT-1080-NT fibrosarcoma viability, CellTiter-Glo ATP luminescence, 48 h; 360,000 compounds, 1.6% hits; Potency, µM (series often up to 46.1 µM), without a hit: at the top dose activity, negative = less viability, actives largely listed as cytotoxic; AID 686970, 2013;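 further: NT is the 2HG producing partner of a matched IDH1 knockdown line; potency means the concentration at half of the fitted maximal effect; 0% = DMSO-treated cells and -100% = media-only wells without cells; nearly all actives have a fitted effect of over 55% in size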
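Viability of the 2HG-overproducing fibrosarcoma line after 48 hours of compound exposure at 37 degrees C was determined by luminescence with CellTiter-Glo, and concentration-effect curves were then fitted and categorized.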
HT1080 IDH1KD tx – qHTS for induction of synthetic lethality in tumor cells producing 2HG: qHTS for the HT-1080-IDH1KD cell line; HT-1080 IDH1 knockdown viability, ATP luminescence, 48 h; Potency, µM (doses to about 46.1 µM), for the others: at the top dose activity, negative = toxicity, actives largely listed as cytotoxic; 360,000 compounds, 2% hits; AID 686971, 2013;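 further: potency means the concentration at half of the fitted maximal effect; 0% = DMSO wells and -100% = cell-free medium wells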
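Knockdown cells (IDH1KD HT-1080) received compounds 2 h after plating at 750 cells/well and were kept 48 h at 37 °C in 5% FBS RPMI. A CellTiter-Glo luminescence read gave % activity for curve fitting.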
HepG2 viability – qHTS for Inhibitors of TGF-b: Cytotox Counterscreen; 410,000 compounds, 0.76% hits; HepG2 CAGA-GFP viability, ATP luminescence, 18 h; Potency, µM (highest dose often 46.1 µM), without a hit: top-dose activity change, negative = cytotoxicity, hits mostly cytotoxic; further: potency means the concentration at half of the fitted maximal effect
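HepG2 CAGA-GFP cells (1000/well, DMEM with 1% FBS) received compound, then TGF-beta at 500 pg/mL final, and were incubated 18 hours at 37 degrees C. Viability was read by CellTiter-Glo luminescence. Media-only wells were set as complete cell-killing and DMSO as no toxicity.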
IL-1B inflam inh – qHTS for Inhibitors of Inflammasome Signaling: IL-1-beta AlphaLISA Primary Screen; THP-1 LPS/ATP IL-1B secretion, AlphaLISA, 16 h; stronger effect = lower value; 360,000 compounds, 4.7% hits; activity change, % at 57.5 µM; in the data active means activity change below about -50%; inconclusive means mostly about -30% to -49%; further: on the % scale 0 is the no-effect control and ±100 the full control effect
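Secreted IL-1B measured by AlphaLISA bead assay after 16 h compound exposure of THP-1 cells; compounds (final up to 57.5 uM) added 1 h before LPS (250 ng/mL) and ATP (1.25 mM) stimulation; lower signal means less secretion.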
Giardia kill – Small Molecules that selectively kill Giardia lamblia: qHTS; Giardia lamblia trophozoite viability; activity change, % at 7.66 µM, hits read low; 340,000 compounds, 0.15% hits; AID 540267, 2011; in the data active means activity change below about -80%; inconclusive means between about -30% and that limit;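 further: parasites exposed to compound for two days anaerobically before the ATP read; on the % scale 0 is the no-effect control and ±100 the full control effect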
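Compounds were tested on trophozoites seeded at 100 cells/well and held 48 hrs at 37 deg C anaerobically. An ATP-based luminescent kit measured the remaining live cells.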
Starred values were filed as active, the others as inactive; ? = inconclusive; . = no result shown. In the library only some 6.5% were active in any assay of this set; here they are far more common. Unless noted, the call rests on the fitted dose curve; in most records, active means well fitted curve in the direction sought with a large enough effect; inconclusive means small, poorly fitted or top-dose-only effect, or another doubt; inactive means no such curve, though single readings can be large; an effect the other way counts as inactive or inconclusive.

SMILES	TGFb SMAD3 inh	HT1080-NT tox	HT1080 IDH1KD tx	HepG2 viability	IL-1B inflam inh	Giardia kill
COc1cc(C(=O)NCC(=O)N/N=C/c2ccc(-c3cccc([N+](=O)[O-])c3)o2)cc(OC)c1OC	-8%	0%	-15%	2%	-85*	-4
COc1ccc(CC(=O)Nc2cc(C)ccn2)cc1	-7%	-1%	13%	4%	-14	-16
Cc1cccc(N2CCN(C(=O)c3ccncc3)CC2)c1C	0%	9.2µM*	13µM*	3%	60	-8
Cc1cccc(OCC(=O)Nc2cc(S(=O)(=O)N3CCCCC3)ccc2N2CCN(C)CC2)c1	-12%	-1%	-1%	-36%	-13	17
CCN(CC)CCNC(=S)Nc1ccc(F)cc1	-1%	-9%	-10%	1%	-15	17
CCCCCCCCNCCS(=O)(=O)NCc1ccccc1OC	?	-11%	-16%	-96%	?	2
Cc1ccc(NC(=O)c2ccc([N+](=O)[O-])o2)cc1C	?	26µM*	13µM*	-39%	-94*	-94*
CCOc1ccc(C(=O)CN2CCN(S(=O)(=O)c3ccc(Br)cc3)CC2)cc1	?	-1%	-1%	-4%	7	10
CCNC(=O)C1(C)CCCN(C(=O)c2ccc3sccc3c2)C1 (stereo not drawn)	26%	12%	10%	8%	55	.
c1ccc(-c2ccc(-c3csc4ncnc(Sc5nnnn5-c5ccccc5)c34)cc2)cc1	?	.	.	-11%	.	.
O=C(N/N=C/c1ccc(Cl)cc1)c1sccc1OCc1ccc(F)cc1	-19%	2.6µM*	1.3µM*	-18%	78	-2
CC(C)c1cc(C(=O)OCC(=O)NC(=O)NCc2ccco2)c(O)c(C(C)C)c1	?	23µM*	26µM*	-89%	-86*	6
Cc1ccccc1N1CC(c2nc3ccccc3n2CCC2CCCCC2)CC1=O (stereo not drawn)	?	.	.	-103%	.	.
COc1ccccc1/C=C/C(=O)c1cc(Br)ccc1OC(=O)c1ccco1	?	18µM*	21µM*	-88%	-98*	3
COc1ccccc1NC(=O)c1ccccc1C(=O)O	?	14%	9%	-1%	19	7
OC(COc1ccc(Cl)cc1)CN1CCC(Cc2ccccc2)CC1 (stereo not drawn)	?	?	?	-42%	.	6
OCc1ccc2c(c1)c(-c1ccc3c(c1)OCCO3)c(-c1ccccc1)n2-c1ccccc1	20µM*	?	-18%	-8%	0	-9
CCCCN(CCCC)CCCNC(=O)C1CC(c2ccc(C(F)(F)F)cc2)=NO1 (stereo not drawn)	-15%	0%	-6%	6%	?	9
O=C(c1ccco1)N1CCN(Cc2cccc([N+](=O)[O-])c2)CC1	?	13%	3%	-1%	-16	-11
COc1ccc(C(=O)CC(=O)C(=O)Nc2ccc(C)c(Cl)c2)cc1	8%	-9%	5%	-23%	-20	16
Nc1nsc2ccccc12	?	2.5µM*	2.5µM*	-79%	-99*	-28
CCOC(=O)COc1ccccc1/C=C1/NC(=O)NC1=O	-7%	3%	2%	0%	?	-13
CCCCCCC(O)(c1ccccc1)C(CN1CCOCC1)c1ccccc1 (stereo not drawn)	16µM*	-16%	0%	-57%	0	31
CCOc1ccc(NS(=O)(=O)c2ccc3c(c2)CCN3C(=O)C2CCC2)cc1	?	-8%	-8%	-26%	17	-2
CC(=O)Oc1c(C)c2c3c(c1OC(C)=O)[C@@H](C)CC[C@@H]3[C@@H](C)C[C@H]2C=C(C)C	-28%	-5%	-9%	-9%	-10	-29
SMILES	TGFb SMAD3 inh	HT1080-NT tox	HT1080 IDH1KD tx	HepG2 viability	IL-1B inflam inh	Giardia kill
COc1ccccc1Nc1c2c(nc3ccc(NC(=O)c4cccc(F)c4)cc13)CCCC2	?	.	.	-107%	.	.
O=C(Nc1ccccc1)C1=C[C@H](C2CCCCC2)C[C@H](OCc2ccc(CO)cc2)O1	?	-15%	-17%	-14%	-51*	-24
CCn1c(SCC(=O)Nc2cccc(C)c2)nc2nc3c(cc2c1=O)COC(C)(C)C3	-14%	15%	14%	1%	-83*	-8
O=C(COC(=O)c1ccc(F)c([N+](=O)[O-])c1)NC(=O)NCc1ccccc1	?	-18%	-17%	-43%	-99*	4
COC(=O)C1=C(C)N(Cc2ccccc2)C(=NCc2cccc(C(F)(F)F)c2)N[C@H]1c1cccc(F)c1	?	?	?	14µM*	-104*	16
O=C(C[n+]1cc(-c2ccccc2)n2c1CCCCC2)c1ccc(Br)cc1	-3%	-17%	-4%	-31%	-77*	-7
CC(=O)Nc1ccc(S(=O)(=O)N2CCC(c3ccncc3)CC2)cc1	?	.	.	-13%	.	.
CCCCNc1c(-c2ccc(OC)c(SC(C)CC)c2)nc2cc(C)ccn12 (stereo not drawn)	11µM*	21µM*	23µM*	11µM*	-85*	7
CCOC(=O)c1c(-c2ccccc2)oc2ccc(OCC(O)CN(C)C)cc12 (stereo not drawn)	14µM*	26µM*	15µM*	18µM*	-65*	-3
Cc1cc(C)n(-c2ccc(C(=O)Nc3ccc(C)c(S(=O)(=O)N(C)C)c3)cc2)n1	-9%	?	?	-11%	-78*	8
O=C(N/N=C/c1ccc(Cl)cc1)c1n[nH]c2c1CCCC2	?	0.41µM*	0.52µM*	20%	48	2
CCOC(=O)c1cc(-c2ccccc2)n(CCCC(=O)Nc2ccccc2C)c1C	-20%	.	.	-22%	.	.
